The panel holds about 79,000 compounds, 15% with a hit somewhere; the sample as a whole holds those more often. Activity calls are given as the source filed them. No stated cut-off is given here; in the data, active means growth inhibition above about 70%; inactive means the rest.
Legend:
[1] = NCI Yeast Anticancer Drug Screen. Data for the rad52 strain (AID 147);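 further: 0% = growth of vehicle-treated control cultures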; conditions: S. cerevisiae rad52 mutant growth inhibition, hits give high values
How it was run: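 Growth of repair-deficient yeast cells was compared between compound-treated and vehicle-treated cultures to give percent inhibition.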

[2] = NCI Yeast Anticancer Drug Screen. Data for the wt1 strain (AID 149);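 further: 0% = growth of vehicle-treated wt1 cultures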; conditions: S. cerevisiae wt1 strain (SPY 50644) growth inhibition, hits give high values
How it was run: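 Each compound is tested on wt1 yeast and the loss of growth versus vehicle gives the inhibition value.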

[3] = NCI Yeast Anticancer Drug Screen. Data for the rad50EPP+ strain (AID 151);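 further: 0% = growth of vehicle-treated control cultures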; conditions: S. cerevisiae rad50 mutant strain, hits give high values
How it was run: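 Measured: growth inhibition of rad50EPP+ yeast. Reference: vehicle-treated controls. Screen uses strains with defined genetic alterations in DNA damage repair or cell cycle control.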

[4] = NCI Yeast Anticancer Drug Screen. Data for the mgt1 strain (AID 153); conditions: S. cerevisiae mgt1 mutant growth inhibition, hits give high values
How it was run: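 Compounds were applied to mgt1 mutant yeast, and growth was then compared against vehicle-treated control cultures to give percent inhibition.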

[5] = NCI Yeast Anticancer Drug Screen. Data for the rad50 strain (AID 155);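 further: 0% = growth of vehicle-only cultures of the same strain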; conditions: S. cerevisiae rad50 strain growth inhibition, hits give high values
How it was run: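 Vehicle-treated cultures provide the reference for the growth inhibition reported for compound-exposed, repair-deficient yeast.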

[6] = NCI Yeast Anticancer Drug Screen. Data for the mec2-1 strain (AID 157); conditions: S. cerevisiae mec2-1 strain, hits give high values
How it was run: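 Compounds were applied to mec2-1 yeast cells. Their growth was then compared with that of vehicle-treated cultures to give growth inhibition.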

[7] = NCI Yeast Anticancer Drug Screen. Data for the rad14 strain (AID 159);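 further: 0% = growth of vehicle-treated control cultures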; conditions: S. cerevisiae rad14 strain growth inhibition, hits give high values
How it was run: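 Inhibition of growth is reported for a repair-deficient yeast mutant following compound treatment, calculated relative to cultures that received vehicle.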

[8] = NCI Yeast Anticancer Drug Screen. Data for the sgs1 mgt1 strain (AID 161);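 further: 0% = growth of cultures given vehicle only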; conditions: S. cerevisiae sgs1 mgt1 strain, hits give high values
How it was run: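 Yeast cells carrying a defined DNA-repair defect were exposed to test compounds. Growth inhibition was measured relative to vehicle-treated controls.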

[9] = NCI Yeast Anticancer Drug Screen. Data for the CLN2oe strain (AID 163);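 further: 0% = growth of vehicle-only control cultures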; conditions: S. cerevisiae CLN2oe strain, hits give high values
How it was run: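 Cells of an engineered yeast line with disturbed cell-cycle regulation are treated with compound. Inhibition of growth is then calculated relative to the vehicle-treated reference.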

[10] = NCI Yeast Anticancer Drug Screen. Data for the cln2 rad14 strain (AID 165);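 further: 0% = growth equal to vehicle treated cultures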; conditions: S. cerevisiae cln2 rad14 strain, hits give high values
How it was run: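 Strain: cln2 rad14 yeast, altered in cell cycle control and DNA damage repair. Read-out: growth inhibition vs vehicle.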

[11] = NCI Yeast Anticancer Drug Screen. Data for the bub3 strain (AID 167); conditions: S. cerevisiae bub3 mutant strain, hits give high values
How it was run: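 Mutant yeast screening strain plus compound; vehicle-treated cultures serve as the 0% inhibition reference.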

[12] = NCI Yeast Anticancer Drug Screen. Data for the wt2 strain (AID 169); conditions: S. cerevisiae wt2 strain growth inhibition, hits give high values
How it was run: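 Growth of compound-treated yeast is measured and expressed as inhibition relative to vehicle-only controls.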

[13] = NCI Yeast Anticancer Drug Screen. Data for the mlh1 strain (AID 171);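 further: 0% = growth of vehicle-treated control cultures of the same strain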; conditions: S. cerevisiae mlh1 strain growth inhibition, hits give high values
How it was run: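 Test agents were incubated with yeast bearing a defined DNA damage repair or cell cycle control alteration; values are growth inhibition normalised to vehicle-treated cultures.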

[14] = NCI Yeast Anticancer Drug Screen. Data for the sgs1 strain (AID 173);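 further: 0% = growth of vehicle-only control cultures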; conditions: S. cerevisiae sgs1 mutant, hits give high values
How it was run: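 Strain with an altered DNA repair or cell cycle pathway exposed to compound. Growth then measured. Value = inhibition versus vehicle control.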

[15] = NCI Yeast Anticancer Drug Screen. Data for the mlh1 rad18 strain (AID 175); conditions: S. cerevisiae mlh1 rad18 strain growth inhibition, hits give high values
How it was run: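 A repair-deficient yeast strain is exposed to test compound, and growth is scored relative to vehicle-treated controls.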

[16] = NCI Yeast Anticancer Drug Screen. Data for the rad18 strain (AID 177); conditions: S. cerevisiae rad18 mutant growth inhibition, hits give high values
How it was run: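 DNA-repair-defective yeast; compound treatment; growth inhibition scored against vehicle.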

[17] = at 5.0 µM (retest, dose inferred, filed as 0.5)
[18] = at 50.0 µM (retest, dose inferred, filed as 5.0)

Measured: growth inhibition

CC(O)C(O)C(O)C(/C=N\Nc1ccccc1)=N/Nc1ccccc1 (stereo not drawn)
active: [1]; at 100.0 µM 98% | [2]; at 100.0 µM 96% | [4]; at 100.0 µM 99% | [5]; at 50.0 µM 97.8% | [5]; at 100.0 µM 98% | [6]; at 100.0 µM 98% | [7]; at 100.0 µM 99% | [8]; at 50.0 µM 95.5% | [12]; at 100.0 µM 99% | [13]; at 100.0 µM 98% | [14]; at 100.0 µM 98% | [15]; at 50.0 µM 98.9% | [16]; at 33.0 µM 95% | [16]; at 100.0 µM 99%
inactive: [1]; at 1.2 µM 5% | [1]; at 3.7 µM 10% | [1]; at 11.0 µM 12% | [1]; at 33.0 µM 69% | [2]; at 1.2 µM 4% | [2]; at 3.7 µM 9% | [2]; at 11.0 µM 13% | [2]; at 33.0 µM 8% | [3]; at 1.2 µM 14% | [3]; at 3.7 µM 26% | [3]; at 11.0 µM 39% | [3]; at 33.0 µM 50% | [3]; at 100.0 µM 50% | [4]; at 1.2 µM 6% | [4]; at 3.7 µM 9% | [4]; at 11.0 µM 10% | [4]; at 33.0 µM 47% | [5]; at 1.2 µM 5% | [5]; at 3.7 µM 5% | [5]; [17] 19% | [5]; at 11.0 µM 10% | [5]; at 33.0 µM 63% | [5]; [18] 51% | [6]; at 1.2 µM -4% | [6]; at 3.7 µM 1% | [6]; [17] -5% | [6]; at 11.0 µM 11% | [6]; at 33.0 µM 46% | [6]; [18] 51% | [6]; at 50.0 µM 58.3% | [7]; at 1.2 µM -2% | [7]; at 3.7 µM -1% | [7]; at 11.0 µM 4% | [7]; at 33.0 µM 21% | [8]; [17] 3% | [8]; [18] 56% | [9]; at 1.2 µM -7% | [9]; at 3.7 µM -4% | [9]; at 11.0 µM -5% | [9]; at 33.0 µM 18% | [9]; at 100.0 µM 28% | [10]; [17] 1% | [10]; [18] 49% | [10]; at 50.0 µM 8.25% | [11]; at 1.2 µM -3% | [11]; at 3.7 µM -3% | [11]; [17] -7% | [11]; at 11.0 µM 19% | [11]; at 33.0 µM 24% | [11]; [18] 43% | [11]; at 50.0 µM 69.1% | [11]; at 100.0 µM 30% | [12]; at 1.2 µM 2% | [12]; at 3.7 µM 8% | [12]; at 11.0 µM 10% | [12]; at 33.0 µM 38% | [13]; at 1.2 µM 3% | [13]; at 3.7 µM 4% | [13]; at 11.0 µM 6% | [13]; at 33.0 µM 68% | [14]; at 1.2 µM 1% | [14]; at 3.7 µM 10% | [14]; at 11.0 µM 11% | [14]; at 33.0 µM 68% | [15]; [17] 7% | [15]; [18] 65% | [16]; at 1.2 µM 5% | [16]; at 3.7 µM 9% | [16]; at 11.0 µM 9%

Reference: PubChem BioAssay (NCI)
